# Cycloheximide cs = Cycloheximide Counterscreen for Small Molecule Inhibitors of Shiga Toxin; cell reporter, cycloheximide protein synthesis inhibition counterscreen; max response, %; 12% of 300,000 active; in the data active = max response mostly above about 13%, no sharp cut-off; inactive = mostly below about 14%; note: read at 38.3 µM for the half of the compounds with a filed dose; 0% is about no effect
# Sm TGR inh = qHTS Assay for the Inhibitors of Schistosoma Mansoni Peroxiredoxins | AID 485364, 2010 | Potency, µM (doses to about 114 µM), without a hit: at the top dose activity change, negative = inhibition, hits mostly inhibitors | 3% of 360,000 active | purified TGR, DTNB reduction, TNB absorbance 405 nm; note: potency is the fitted concentration of half-maximal effect; % is set by controls: 0 for no effect and ±100 for the full control effect; nearly all actives have a fitted effect of over 60% in size
#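 First, TGR (20 nM dispensed) and NADPH were mixed with compound. Second, a 15 min room-temperature incubation followed. Third, further NADPH and then DTNB were added to start the reaction. Finally, TNB absorbance was monitored kinetically.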
# LmPK inh = qHTS Assay for Inhibitors of Leishmania Mexicana Pyruvate Kinase (LmPK); 0.37% of 290,000 active; purified LmPK, Kinase-Glo ATP luminescence, 1 h; Potency, µM (titrated, usually from 57.5 µM), without a hit: top-dose activity change, negative = inhibition, most hits filed as inhibitors; AID 1721, 2009; Q27686; note: potency is the fitted concentration of half-maximal effect; % is set by controls: 0 for no effect and ±100 for the full control effect
#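 Purified LmPK (0.1 nM) with 0.5 mM PEP and 0.1 mM ADP in imidazole buffer pH 7.2 with MgCl2/KCl, 1 h at room temperature. ATP formed was read by luciferase luminescence and normalized to no-enzyme and uninhibited controls.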
# Tb PYK inh = qHTS of Trypanosoma Brucei Inhibitors; pyruvate kinase (Trypanosoma brucei), Q57TT1; 0.12% of 410,000 active; TbPYK enzyme, Kinase-Glo Plus ATP luminescence, 45 min; AID 624173, 2012; Potency, µM (highest dose often 76.8 µM), for inactives: at the top dose activity, negative = inhibition, actives largely listed as inhibitors; note: potency is the fitted concentration of half-maximal effect; % is set by controls: 0 for no effect and ±100 for the full control effect; nearly all actives have a fitted effect of over 50% in size
#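 Enzyme and substrate buffer are dispensed first and compound is pin-transferred. ADP at 130 uM final then starts the reaction, which runs 45 min at room temperature. Detection reagent is added for 10 min before luminescence is imaged.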
# Shiga inhibitor = A qHTS for Small Molecule Inhibitors of Shiga Toxin | Vero cells, Shiga toxin protein synthesis inhibition reporter | inhibition, % at 38.7 µM | 9.2% of 290,000 active; in the data active = inhibition mostly above about 28%, no sharp cut-off; inactive = mostly below about 43%; note: 0% is about no effect
# FBPA Giardia inh = qHTS Assay for Inhibitors of Fructose-1,6-bisphosphate Aldolase from Giardia Lamblia; purified Giardia FBPA; 0.71% of 290,000 active; A8B2U2; Potency, µM (series often up to 59.6 µM), for inactives: top-dose activity, negative = inhibition, hits mostly inhibitors; note: potency is the fitted concentration of half-maximal effect; % is set by controls: 0 for no effect and ±100 for the full control effect; nearly all actives have a fitted effect of over 55% in size
# Target sequence (A8B2U2 whole entry, looked up): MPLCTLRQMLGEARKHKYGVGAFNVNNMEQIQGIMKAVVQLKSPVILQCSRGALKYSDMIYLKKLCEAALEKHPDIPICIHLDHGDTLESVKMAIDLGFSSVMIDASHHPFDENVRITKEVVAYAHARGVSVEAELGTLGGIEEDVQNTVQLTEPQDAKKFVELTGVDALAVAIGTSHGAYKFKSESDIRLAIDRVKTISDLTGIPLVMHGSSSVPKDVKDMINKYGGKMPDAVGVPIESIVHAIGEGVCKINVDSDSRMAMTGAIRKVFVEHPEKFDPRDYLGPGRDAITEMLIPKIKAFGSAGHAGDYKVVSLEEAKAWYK
#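 Giardia FBPA (40 nM reagent) was preincubated 10 min at RT with compound (up to 57.5 uM final), then substrate plus GAPDH/TPI/NAD/arsenate coupling system with diaphorase/resazurin was added; resorufin fluorescence (525/598 nm) was read after 20 min.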
# * marks the source's active call; other numbers are inactive results; ? = inconclusive; · = no result given; + = active, no number; [ ] = remark or other dose. Many of the other results were omitted from the sample, so hits are more common in it than they were. Unless noted, calls come from the whole dose curve; as a rule, active = well fitted curve in the direction sought with a large enough effect; inconclusive = small, poorly fitted or top-dose-only effect, or another doubt; inactive = no such curve, though single readings can be large; an effect the other way counts as inactive or inconclusive.
SMILES,Cycloheximide cs,Sm TGR inh,LmPK inh,Tb PYK inh,Shiga inhibitor,FBPA Giardia inh
CCCCCC(=O)Nc1sc(C)c(C)c1C#N,42*,7%,1%,?,+,-4%
CCOC(=O)C1CCCN(C(=O)c2ccc3oc(Cc4ccccc4)nc3c2)C1 (configuration not stated),48*,-14%,-11%,0%,76*,·
Cc1cccc(NC(=O)c2ccc3c(O)c(S(=O)(=O)c4ccccc4)c(=O)[nH]c3c2)c1C,·,0%,·,-3%,·,·
CC(/C=C/c1ccc2c(c1)OCO2)=N\NC(=O)C(O)c1ccccc1 (configuration not stated),6,1%,-5%,0%,10,0%
CC(=O)c1c(C)nn(C(=O)c2cccs2)c1C,0,4%,6%,-4%,-5,7%
CCOC(=O)c1cc2c(=O)n3ccccc3nc2n(Cc2ccco2)c1=NC(=O)c1ccc(Br)cc1,-4,?,·,-9%,6,·
CS(=O)(=O)N1CCC2(CCCN(Cc3cc(C(F)(F)F)cc(C(F)(F)F)c3)C2)CC1,·,·,·,2%,·,-4%
COc1ccc(NC(=S)Nc2ccc3snnc3c2)cc1,24*,16µM*,6%,-12%,34*,?
CN(CC1COc2ccccc2O1)C(=S)NC1CCCCC1 (configuration not stated),25*,7%,6%,5%,59*,-6%
O=C(/C=C\c1ccccc1)Nc1nccs1,39*,-25%,-18%,-2%,59*,-3%
N#CCCn1cc(C=C(C#N)C#N)c(-c2ccc(-c3ccccc3)cc2)n1,9,5µM*,-6%,-10%,11,-11%
CCOc1ccc(C2C(C(=O)c3cccs3)=C(O)C(=O)N2CCN2CCOCC2)cc1 (configuration not stated),28*,-17%,2%,1%,25*,-1%
COc1ccc(OC(=O)c2ccncc2)cc1,6,7%,-6%,-17%,-15,7%
Cc1ccc2nc(-c3ccc(NC(=S)NC(=O)C(C)C)cc3)sc2c1,53*,-1%,-4%,-23%,84*,0%
CCOCCCNC(=S)NC1CC2CCC(C1)N2Cc1ccccc1 (configuration not stated),-2,-1%[57.1 µM],-6%,0%,-18,?
COc1ccc(C(C#N)=Cc2cccc(OC)c2OC)cc1,·,·,·,1%,·,·
NC(=O)c1nsc(C(=O)N(c2ccc3c(c2)OCCO3)C(C(=O)NCC2CCCO2)c2ccc(F)cc2)c1N (configuration not stated),28*,11%,8%,0%,64*,-9%
CC(=O)Nc1ccc(C2Nc3c(C)cc(C)cc3-c3cc(C)nn32)cc1 (configuration not stated),·,8%,·,1%,·,·
COc1ccc(N2CCN(C(=O)C(C)n3c(=O)cc(C(F)(F)F)c4c(C)nn(C)c43)CC2)cc1 (configuration not stated),·,-8%,·,-5%,·,·
Cc1ccccc1OCCSc1nnc(C)n1-c1ccccc1,19*,-2%,0%,0%,31,2%
COc1ccc(C(=O)NCc2cc3ccccc3n2C)cc1,29*,-19%,1%,-2%,·,6%
Cc1ccc(S(=O)(=O)Cn2nnnc2CN(Cc2ccco2)CC2CCCO2)cc1 (configuration not stated),-2,28µM*,4%,4%,1,-2%
COc1cccc(NC(=O)Nc2ccc3nc(N4CCN(C)CC4)cc(C)c3c2)c1,·,-1%,·,-10%,·,·
CNC(=O)c1cc2ccc(OC)cc2oc1=O,12*,-10%,-3%,3%,15,-2%
CCOc1ccc(Nc2nc(N3CCCC3)nc(N3CCN(c4ccc(OC)cc4)CC3)n2)cc1,-1,3%,0%,-10%,-12,-3%
SMILES,Cycloheximide cs,Sm TGR inh,LmPK inh,Tb PYK inh,Shiga inhibitor,FBPA Giardia inh
CC(C)(C)c1ccc(OCCOCCn2c(-c3ccc(Cl)cc3)nc3ccccc3c2=O)cc1,·,-8%,·,2%,·,·
COc1cc(/C=C/C(=O)NC(=O)c2ccccc2O)ccc1OC(C)=O,33*,-13%,-2%,4%,70*,4%
Cn1c(SCC(=O)N2CCc3ccccc32)nc2cccnc21,1,0%,4%,-23%,-1,8%
CSc1ccc(CCNC(=O)Cn2ncn3c(cc4ccccc43)c2=O)cc1,·,-5%,·,-2%,·,·
CC1=CC(=O)C2=C(C)CC[C@H]3[C@H](C)C(=O)O[C@@H]3C12 (some centres not stated),20,·,·,·,19,13%
CCOc1ccc(C(=O)NC2CC(=O)N(c3ccc(C)cc3)C2)cc1OCC (configuration not stated),·,-3%,·,1%,·,·
CCOC(=O)c1sc2nc3n(c(=O)c2c1C)CCCCC3,47*,0%,-7%,4%,103*,5%
C/C(=N\NC(=O)c1nnn(-c2nonc2N)c1C)c1ccc(OCc2ccccc2)cc1,22*,10%,7%,1%,57*,·
CCCN1CCN(CCCNC(=O)c2ccc3nc(N4CCCCC4)sc3c2)CC1,13*,-12%,-1%,-1%,19,-11%
CN1CCN(C(=S)NC(=O)c2ccc(C(C)(C)C)cc2)CC1,-2,-5%,-7%,?,-8,-19%
CCC(=O)N1CCc2cc(S(=O)(=O)NC(CC(C)C)C(=O)Nc3cccc(C)c3C)ccc21 (configuration not stated),·,9%,·,-1%,·,·
Cc1ccc(Cn2c(C(=O)O)c(CNCc3ccccc3Cl)c3ccc(C)cc32)cc1,·,-5%,·,-10%,·,·
Clc1ccccc1-c1csc(Nc2cccnc2)n1,26*,7%,0%,2%,53*,-3%
CCc1ccc(NC(=O)CC2C(=O)N(c3cccc(OC)c3)C(=O)N2Cc2ccc(F)cc2)cc1 (configuration not stated),·,2%,·,0%,·,·
CC1CN(C(=O)CSc2nc(-c3ccc(F)cc3)cs2)CC(C)O1 (configuration not stated),-2,-7%,-2%,2%,-10,0%
CCOc1ccccc1OCCC(=O)Nc1ccc2c(c1)OCO2,·,·,·,-17%,·,·
O=C1NC(=O)N(CCc2ccc(F)cc2)C(=O)/C1=C\C=C\c1ccccc1,21*,?,-1%,4%,27,1%
CCCNC(=O)C(CC)NC(=O)c1cccc([N+](=O)[O-])c1 (configuration not stated),·,-10%,·,-1%,·,·
CCOC(=O)N1CCN(C(=O)CNC(=O)c2nn(-c3ccc(OC)cc3OC)c(=O)c3ccccc23)CC1,25*,10%,3%,0%,31*,-1%
CC1=NN(C(N)=S)C(=O)C1N=Nc1cccc2ccccc12 (configuration not stated),13,·,-8%,·,25,19%
c1ccc(-c2cc3n(c2)CCc2ccccc2-3)cc1,15*,-13%,-8%,-6%,49*,-6%
O=C(O)Cc1cccc(-c2cc(CCCCCCc3ccc(O[C@H]4O[C@H](CO)[C@@H](O)[C@H](O)[C@@H]4O)c(-c4cccc(CC(=O)O)c4)c3)ccc2O[C@H]2O[C@H](CO)[C@@H](O)[C@H](O)[C@@H]2O)c1,·,·,·,3%,·,·
O=C(CCSc1ccccc1Cl)Nc1cccc([N+](=O)[O-])c1,45*,-3%,0%,-2%,73*,-5%

# Bioassay records: PubChem BioAssay, National Center for Advancing Translational Sciences (NCATS)
